Reference: PubChem BioAssay (NCATS)
Inconclusive results are not listed. Values without a mark were called inactive. Activity calls are given as the source filed them. Calls follow the shape of the dose curve; as a rule, active = well fitted inhibition curve with a large enough effect; inconclusive = small, poorly fitted or top-dose-only effect; inactive = no such curve, though single readings can be large or run the other way.

tested on: Zika virus NS2B-NS3 protease (unlinked complex); experiment: Primary screen GU Rhodamine qHTS for Zika virus inhibitors: Unlinked NS2B-NS3 protease assay (AID 1347159); details: Recombinant ZIKV NS2B-NS3 protease, Rhodamine110 substrate fluorescence; series mostly up to 107 µM; activity change, negative = inhibition: at the top concentration; also: nearly all actives have a fitted effect of over 60% in size
Source text: Avindra Nath, Ph.D., National Institute of Neurological Disorders and Stroke (NINDS), Bethesda, MD
Radhakrishnan Padmanabhan, Ph.D., Georgetown University (GU), Washington D.C.
Zika Virus causes congenital defects, including microcephaly and is associated with Guillain-Barre syndrome, eningoencephalitis and myelitis in infected adult. […] Using a target-based approach, we hope to establish a screening paradigm to uncover novel, cell-active NS2B-NS3 protease (Zika Virus) specific inhibitors from NCATS' collection of small molecules using qHTS.
Four assay panel was created to identify potential Zika Virus inhibitors. Namely, (1) GU unlinked NS2B-NS3 AMC tagged protease qHTS, (2) GU unlinked NS2B-NS3 Rhodamine tagged protease qHTS, (3) NINDS linked NS2B-NS3 AMC tagged protease qHTS, (4) NINDS linked NS2B-NS3 Rhodamine tagged protease qHTS. Active compounds were re-acquired and re-screened to confirm inhibition. Inhibitors were further screened against various confirmatory and counterscreens in dose response format.
Early Translation Branch (ETB)
National Center for Advancing Translational Sciences (NCATS), Rockville, MD
National Institute of Health (NIH), Bethesda, Maryland
Padmanabhan lab provided the NS2B hydrophilic domain and NS3 protease domain in a noncovalent complex used for the unlinked assay. Control compound aprotinin is obtained from Thermo Scientific (#78432; Waltham, Massachusetts). Rhodamine110 substrate ([N-Cbz]-Nle-Lys-Arg-Arg-Rhod110-Arg-Arg-Lys-Nle-[N-Cbz]) was purchased from either Genscript or Bachem.
1536-well Protease (Rhodamine110 Substrate) Assay:
Briefly, 3 microL of enzyme (25 nM final concentration), in assay buffer (10 mM Tris-HCl pH 8.0 with 0.01% Tween 20) were dispensed into a 1,536-well solid-bottom black plate (Greiner Bio One, Monroe, NC). Twenty-three nL of compounds (final concentration range 7.28 nM to 114 microM) or control Aprotinin (final concentration range 3.47 nM to 114 microM) were transferred via Wako Pin-tool (Wako Automation, Richmond, VA). Samples were incubated (room temperature, protected from light) for 15 minutes followed by a 1 microL Rhodamine110 substrate addition (1.5 microM final concentration). Plates were then immediately read on a ViewLux High-throughput CCD imager (PerkinElmer, Waltham, MA) equipped with FITC fluorescence optics (480(20) nm excitation, 540(25) nm emission), then incubated (room temperature, protected from light) for 15 minutes (~15% conversion). The change in fluorescence intensity over the 15-minute reaction period was normalized against no-inhibitor and no-enzyme controls and the resulting percent inhibition data were fitted to a 4-parameter Hill equation. Aprotinin was used as intraplate control.
% is scaled to controls: 0 for no effect and ±100 for the full control effect; potency is read from the fitted curve at half-maximal effect.

| Compound | activity change, negative = inhibition | Potency |
| --- | --- | --- |
| O=c1[nH]c(-c2ccc(C(F)(F)F)cc2)nc2c1CSCC2 | 0% | – |
| Cn1cc(-c2ccc3nnc(C(F)(F)c4ccc5ncccc5c4)n3n2)cn1 | 11.3% | – |
| C[C@@H]1CN(Cc2ccc(F)cc2)[C@@H](C)CN1C(=O)c1cc2c(C(=O)C(=O)N(C)C)cn(C)c2cc1Cl | 49.3% | – |
| CC(C)(N)C(=O)N[C@H](COCc1ccccc1)C(=O)N1CCC2(CC1)CN(S(C)(=O)=O)c1ccccc12 | 36.9% | – |
| COc1nc(-c2ccc3c(c2)OCO3)n(-c2ccc(NC(=O)CSc3ccccc3)cc2)n1 | 0% | – |
| CS(=O)(=O)c1ccc(C(=O)Nc2ccc(Cl)c(-c3ccccn3)c2)c(Cl)c1 | 19.1% | – |
| S=C(NCc1ccc2c(c1)OCO2)N1CCN(c2ncnc3c2oc2ccccc23)CC1 | 18.8% | – |
| CS(=O)(=O)c1cccc(CNc2nc(Nc3ccc4c(c3)CCC(=O)N4)ncc2C(F)(F)F)c1 | -1.33% | – |
| OCCn1cc(-c2cnc3nnn(Cc4ccc5ncccc5c4)c3n2)cn1 | – | 50.1 µM (active) |
| CN(C)c1ccc(Nc2nc(N)n(C(=O)c3c(F)cccc3F)n2)cc1 | 0% | – |
| CNCc1ccc(-c2[nH]c3cc(F)cc4c3c2CCNC4=O)cc1 | -1.53% | – |
| COc1ccccc1[C@H](c1cccc2ccccc12)[C@@](C)(C#N)C(=O)N1CCC(c2cccc(C(F)(F)F)c2)CC1 | -7.03% | – |
| CNC(=O)c1ccc(C)c(-n2c(C)cc(OCc3ccc(F)cc3F)c(Br)c2=O)c1 | 16.5% | – |
| CC(C)OC(=O)C1=CN(C(=O)c2ccc(F)c(F)c2)CC(C)(C)c2c1[nH]c1ccccc21 | -6.75% | – |
| Cc1csc(NC(=O)c2sc3nc4c(c(C(F)(F)F)c3c2N)CCC4)n1 | -18.5% | – |
| CC1(C)Cc2c(-c3ccccc3)c(-c3ccc(Cl)cc3)c(CC(=O)O)n2C1 | – | 10 µM (active) |
| N#CC[C@H](C1CCCC1)n1cc(-c2ncnc3[nH]ccc23)cn1 | 12.5% | – |
| CN(C)c1ccc(C2Nc3ccc4ccccc4c3C3=C2C(=O)CC(C)(C)C3)cc1Br (stereo not given) | 60% | – |
| O=C(Nc1ccc(F)c(C(F)(F)F)c1)Nc1nnc(-c2ccncc2)s1 | – | 8.91 µM (active) |
| CCC(C)n1ncn(-c2ccc(N3CCN(c4ccc(OC[C@H]5CO[C@](Cn6cncn6)(c6ccc(Cl)cc6Cl)O5)cc4)CC3)cc2)c1=O (stereo not given in full) | 26% [at 57.1 µM] | – |

| Compound | activity change, negative = inhibition | Potency |
| --- | --- | --- |
| CCCc1nn(C)c2c(=O)[nH]c(-c3cc(S(=O)(=O)N4CCN(C)CC4)ccc3OCC)nc12 | 23% | – |
| C#Cc1cccc(Nc2ncnc3cc(OCCOC)c(OCCOC)cc23)c1 | 1.46% | – |
| CN(C(=O)c1ccc(F)cc1C(F)(F)F)C1CCN(c2nnc(-c3ccnn3C)c3ccccc23)CC1 | -8.3% | – |
| CCOc1cc(C(=O)Nc2ccc(Cl)c(-c3nc4ccccc4[nH]3)c2)cc(OCC)c1OCC | 21.8% | – |
| CCCS(=O)(=O)Nc1ccc(F)c(C(=O)c2c[nH]c3ncc(Cl)cc23)c1F | -28.4% | – |
| CC(C)(Sc1ccc(CCN(CCCCC2CCCCC2)C(=O)NC2CCCCC2)cc1)C(=O)O | – | 3.55 µM (active) |
| CCc1cc(Nc2nccc(-c3c(-c4ccc(OC)c(C(=O)Nc5c(F)cccc5F)c4)nc4ccccn34)n2)c(OC)cc1N1CCC(N2CCN(S(C)(=O)=O)CC2)CC1 | 54.5% | – |
| CCc1cncnc1N1CCN(Cc2nc3ccc(C(F)(F)F)cc3[nH]2)CC1 | 3.66% | – |
| COc1cc(Oc2ccnc3cc(OC)c(OC)cc23)ccc1NC(=O)NC(C)c1nccs1 (stereo not given) | 0.614% | – |
| CCN(CC)CCCC(C)Nc1ccnc2cc(Cl)ccc12 (stereo not given) | 52.4% [at 19.1 µM] | – |
| O=C1CCCC2=C1C(c1[nH]ncc1Cl)N=C(Nc1nc3ccccc3o1)N2 (stereo not given) | 129% | – |
| Cn1cnc2c(F)c(Nc3ccc(Br)cc3Cl)c(C(=O)NOCCO)cc21 | -15.3% | – |
| Cc1cnc(Nc2ccc(OCCN3CCCC3)cc2)nc1Nc1cccc(S(=O)(=O)NC(C)(C)C)c1 | 102% | – |
| COc1cc2c(cc1OC)CN(CCc1ccc(NC(=O)c3cccc4c(=O)c5cccc(OC)c5[nH]c34)cc1)CC2 | – | 39.8 µM (active) |
| CN(C)C(=O)c1ccc(S(=O)(=O)c2ccc(NC(=O)[C@@](C)(O)C(F)(F)F)c(Cl)c2)cc1 | 3.09% | – |
| O=C(NOC[C@H](O)CO)c1ccc(F)c(F)c1Nc1ccc(I)cc1F | – | 22.4 µM (active) |
| CCOc1ccn(-c2ccc(F)cc2)c(=O)c1C(=O)Nc1ccc(Oc2ccnc(N)c2Cl)c(F)c1 | -1.37% | – |
| CC1(C)CNc2cc(NC(=O)c3cccnc3NCc3ccncc3)ccc21 | 6.56% | – |
| O=C(c1cc(Cc2n[nH]c(=O)c3ccccc23)ccc1F)N1CCN(C(=O)C2CC2)CC1 | -3.68% | – |
| Cc1cc(Nc2nc(N[C@@H](C)c3ncc(F)cn3)ncc2Cl)n[nH]1 | 7.72% | – |
